Compounds with a hit are over-represented: about 3.5% of the library has one in this group of screens.
BoNT A protease = BoNT/A light chain protease inhibitors, primary screen, biochemical, flow cytometry, MLPCN library; inhibition, % at 10 µM; AID 588499, 2011; 360,000 tested, 0.17% active; multiplex microsphere protease substrate cleavage; Botulinum neurotoxin type A light chain protease (Clostridium botulinum A str. ATCC 3502); also: plate controls were buffer without enzyme for full effect and enzyme alone for no effect
BoNT F protease = BoNT/F light chain protease inhibitors, primary screen, biochemical, flow cytometry, MLPCN library; Botulinum neurotoxin type F light chain protease (Clostridium botulinum); Multiplex microsphere protease cleavage assay; inhibition, % at 10 µM; 360,000 tested, 0.22% active; AID 588497, 2011; in the data active = inhibition above about 35%, passing the limit was not always enough; inconclusive = no clear call, values can overlap the other calls; also: plate controls were buffer without enzyme for full effect and enzyme alone for no effect
Anthrax LF prot = Bacillus anthracis LF protease inhibitors, primary screen, biochemical, multiplex microsphere, MLPCN library | Lethal factor (Bacillus anthracis), P15917 | multiplex microsphere protease cleavage assay | inhibition, % at 10 µM | 360,000 tested, 0.12% active | AID 588501, 2011; also: plate controls were buffer without enzyme for full effect and enzyme alone for no effect
Bead autofluor = compound fluorescence in toxin protease inhibitor counterscreen. 360,000 tested, 3.1% active. fluorescence intensity (concentration not given with the values). AID 624483. compound autofluorescence counterscreen, microsphere flow cytometry; active compounds read high; in the data active = fluorescence intensity above about 16000; inconclusive = no clear call, values can overlap the other calls
Active calls of the source: *; ? = inconclusive. Rule as the data show it, unless noted: active = inhibition above about 30%; inconclusive = no clear call, values can overlap the other calls; inactive = below that.

SMILES	BoNT A protease	BoNT F protease	Anthrax LF prot	Bead autofluor
CCOC(=O)Cn1c(-c2ccc(Cl)nc2)nc2ccccc21	-1	-1	2	22764*
FC(F)(F)c1ccccc1Cc1c(-c2cccc(Br)c2)nc2ccc(Cl)cn12	1	2	-2	4590
CCn1c(SCC(=O)N2CCCCC2)nnc1-c1ccc(S(=O)(=O)N2CCN(C)CC2)cc1	1	3	0	16315*
COc1ccc(-c2c(NC(=O)CC(C)C)n(C)c3ccccc3c2=O)cc1OC	0	-10	33*	3179
Cc1ccc(CNC(=O)C2CCCCC2C(=O)O)cc1 (stereo not drawn)	?	1	-7	21599*
Cc1ccc(-n2c(-c3ccncc3)nnc2-c2ccco2)cc1	1	1	1	3557
Cc1cc(C)n(-c2ccc(C(=O)OCC(=O)Nc3cc(S(C)(=O)=O)ccc3Cl)cc2)n1	0	-5	-5	3635
Cc1cc(NO)nc(-c2ccc(Br)cc2)n1	-3	-5	-2	24290*
CCN(C[C@H]1N[C@@](CC)(C(=O)OC)[C@H]2C(=O)N(C)C(=O)[C@@H]12)S(=O)(=O)c1ccc(C(F)(F)F)cc1	0	-4	-20	3719
N[C@@H](Cc1c[nH]c2ccccc12)c1nnc(SCc2ccccc2)o1	0	-14	-3	4809
COc1ccc(CNc2nc3c(c(=O)n(Cc4ccc(Cl)cc4)c(=O)n3C)n2C)cc1	0	4	-3	16319*
COC(=O)c1cnn(-c2ccc(F)cc2F)c1/C=N/NC(=S)NC(C)(C)C	-4	?	52*	3848
OCCNCCCOc1ccc(Cl)cc1Br	0	-1	-4	22475*
CN(Cc1ccco1)S(=O)(=O)c1cc(F)ccc1CN1C(=O)c2cccnc2C1=O	-1	0	-1	5014
CC1c2ccccc2N(S(=O)(=O)c2ccccc2)C1C (stereo not drawn)	1	-3	0	3652
CC(=O)c1cccc(N(CC(=O)N2CCCCC2)S(C)(=O)=O)c1	?	0	-2	24555*
COc1ccc(Cc2[nH]n3c(=O)c(Cl)c(C)nc3c2-c2ccccc2)cc1	-1	-3	-10	4222
CCCCC1CCC(C(=O)N(CCOC)c2c(N)n(CCCC)c(=O)[nH]c2=O)CC1 (stereo not drawn)	-2	-1	-2	5658
CCOc1ccc(CC(=O)Nc2sc(Cc3ccccc3)cc2C(N)=O)cc1OCC	-5	-8	-2	17390*
COc1cc(C(=O)Nc2ccc3c(c2)OCCO3)c(-n2cnnn2)cc1OC	0	-1	-2	22353*
COCCCNC(=O)c1cc(OC)c(OC)c(OC)c1	-1	-17	-2	2851
O=C1c2oc3ccccc3c(=O)c2C(c2cccc(Br)c2)N1Cc1ccco1 (stereo not drawn)	-1	0	-1	20275*
O=C(NCc1ccc(F)cc1)c1noc2c1CCCC2	2	1	0	19451*
O=C1C=C(N(CCO)CCO)C2(CCCCC2)O1	?	-7	-8	22987*
NNc1nc(-c2ccccc2)cc(-c2ccccc2)n1	-1	-7	-4	4175
SMILES	BoNT A protease	BoNT F protease	Anthrax LF prot	Bead autofluor
Fc1ccc(Oc2cnc3ccccc3n2)cc1	0	0	2	2246
CS(=O)(=O)N(Cc1ccco1)Cc1ccccc1Cl	?	-1	1	20334*
Cc1cc(C)n(-c2nc(NCCC(C)C)c3c4c(sc3n2)COC(C)(C)C4)n1	13	13	-11	19196*
Nc1c(S(=O)(=O)c2cccs2)c2nc3ccccc3nc2n1CC1CCCO1 (stereo not drawn)	3	4	1	22380*
CC1CCCCN1S(=O)(=O)c1ccccc1[N+](=O)[O-] (stereo not drawn)	1	8	0	8338
CCN(CC)C(=O)C1CCCN(Cc2ccc(OC)c(C)c2)C1 (stereo not drawn)	2	2	-2	16141*
C=CCOc1c(OC)cc(Cl)cc1C1NC(=O)NC(C)=C1C(C)=O (stereo not drawn)	0	-29	1	4439
COc1ccc(C(C)C)cc1-c1cncc(NC(C)=O)n1	0	1	-7	3729
O=C(CSc1nnc(Cn2c(=O)sc3ccccc32)n1CCc1ccccc1)N1CCOCC1	-1	2	0	16901*
O=C(c1ccccc1)N(Cc1ccccc1)c1ccccn1	-1	-6	-1	10766

Source: PubChem
